High-throughput results from PubChem BioAssay.
Beta apoptosis – beta cell apoptosis inhibition; protection from apoptosis, % (concentration not given with the values); INS-1E cytokine-induced death, ATP luminescence, 48 h; percent of positive-control rescue, neutral wells zero; hit rate 0.8% among 300,000;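 active means Every replicate reaches about 75%, or at least half do and their mean reaches it too, limit read from the data; inconclusive means At least half of replicates reach the limit but their mean does not; inactive means Under half of replicates reach the limit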;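 further: 0% = cytokine-treated negative control wells and 100% = positive control rescue; higher means more ATP so stronger rescue from cytokine killing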
PAX8 reporter – lowers PAX8-driven luciferase in RMG-I cells; RMG-I TPO-luciferase reporter, SteadyGlo, 24 h; inhibition, % at 12.6 µM; hit rate 1.2% among 360,000;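 active means mean replicate inhibition at least 60% with every replicate also reaching 60%; inconclusive means only one of the two criteria is met; inactive means mean below 60% and not all replicates reaching 60%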;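 further: luciferase light reporting Pax8 driven TPO promoter activity; plate controls were median of neutral control wells for no effect and mitoxantrone controls for full effect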
Gli-Sufu antag – Gli-Sufu pathway antagonism; inhibition, % at 5 µM; AID 588413; hit rate 0.74% among 340,000; Sufu-KO-LIGHT fibroblasts, Gli luciferase reporter luminescence;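 active means inhibition above about 55%, limit read from the data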;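 further: 0% = DMSO-treated cells and 100% = wells with medium but no cells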
Mdm2 MdmX PPI – disrupts the human Mdm2-MdmX interaction; O15151+Q00987; SaOS-2 split-luciferase Mdm2/MdmX complementation, luminescence; inhibition, % at 8 µM; hit rate 3% among 330,000; AID 485346;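 active means inhibition of at least 50% at 8 µM in the primary screen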
Target sequence (O15151 whole entry, looked up): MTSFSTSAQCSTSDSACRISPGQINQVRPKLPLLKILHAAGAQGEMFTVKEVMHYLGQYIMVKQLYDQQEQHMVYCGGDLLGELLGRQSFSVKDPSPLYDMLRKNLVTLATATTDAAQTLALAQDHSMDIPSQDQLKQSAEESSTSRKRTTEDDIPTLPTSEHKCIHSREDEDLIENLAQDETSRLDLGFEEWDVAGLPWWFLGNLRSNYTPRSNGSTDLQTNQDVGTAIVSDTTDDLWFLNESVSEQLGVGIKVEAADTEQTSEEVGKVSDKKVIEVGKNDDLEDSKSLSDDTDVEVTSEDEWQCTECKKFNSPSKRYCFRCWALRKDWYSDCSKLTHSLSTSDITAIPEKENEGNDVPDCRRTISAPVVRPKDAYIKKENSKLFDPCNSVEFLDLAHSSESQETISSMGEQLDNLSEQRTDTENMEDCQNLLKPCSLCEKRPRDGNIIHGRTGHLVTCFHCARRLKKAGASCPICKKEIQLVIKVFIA
Target sequence (Q00987 whole entry, looked up): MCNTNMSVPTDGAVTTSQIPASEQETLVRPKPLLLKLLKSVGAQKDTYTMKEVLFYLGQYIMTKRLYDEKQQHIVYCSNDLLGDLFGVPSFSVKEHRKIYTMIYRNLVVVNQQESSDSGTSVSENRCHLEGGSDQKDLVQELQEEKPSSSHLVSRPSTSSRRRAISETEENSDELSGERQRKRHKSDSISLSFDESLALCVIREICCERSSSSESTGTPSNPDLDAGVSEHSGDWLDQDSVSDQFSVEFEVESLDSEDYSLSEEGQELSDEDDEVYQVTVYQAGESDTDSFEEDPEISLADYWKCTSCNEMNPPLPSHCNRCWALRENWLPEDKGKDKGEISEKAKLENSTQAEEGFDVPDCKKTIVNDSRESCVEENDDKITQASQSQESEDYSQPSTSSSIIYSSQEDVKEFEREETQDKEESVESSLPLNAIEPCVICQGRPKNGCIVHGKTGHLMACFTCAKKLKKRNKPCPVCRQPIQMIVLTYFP
CSC inhib – blocks cancer stem cells | inhibition, % at 7.5 µM | hit rate 1.1% among 300,000 | cancer stem cell-like cells viability, luminescence | AID 2717; in the data active means inhibition above about 75%; inconclusive means no clear call, values can overlap the other calls; tested in HMLE shEcad cells
Shn3 inh set2 – inhibitors of Schnurri-3 3'UTR reporter in osteoblasts | inhibition, % at 12.5 µM | AID 588674 | hit rate 0.52% among 360,000 | Clone20 osteoblast Shn3 3'UTR firefly luciferase, 24 h;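 active means mean inhibition of at least 75% with every replicate also reaching 75%; inconclusive means mean inhibition at least 75% but some replicate below; inactive means mean inhibition below 75%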;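 further: 0% = median of neutral control wells and 100% = pilot-screen positive control compound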
Mdm2 MdmX conf – confirmation of human Mdm2/MdmX interaction inhibitors; shares compounds with Mdm2 MdmX PPI; Mdm2-MdmX binding, luminescent assay; inhibition, % at 8 µM; hit rate 55% among 10,000; AID 489028; in the data active means inhibition above about 40%
FLuc counter – counter-screen for Mdm2/MdmX inhibitors: full-length luciferase. shares compounds with Mdm2 MdmX PPI. SaOS-2 full-length luciferase counterscreen, luminescence. inhibition, % at 8 µM. hit rate 77% among 6,200. AID 504607;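 active means mean inhibition at 8 µM reaching about 37%, which flags the compound as non-specific, limit read from the data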;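 further: p53-null SaOS-2 cells with luciferase driven by a doxycycline-inducible promoter; compound on cells about two nights before reading with doxycycline added after day one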
* hit, by the source's call; ? = inconclusive; . = not tested or not shown. Rows were chosen to be rich in hits. Some 4% of all compounds tested hit in one or more screens of this group.

SMILES | Beta apoptosis | PAX8 reporter | Gli-Sufu antag | Mdm2 MdmX PPI | CSC inhib | Shn3 inh set2 | Mdm2 MdmX conf | FLuc counter
O=C1N[C@@H](Cc2c[nH]c3ccccc23)COC(=O)[C@@H](Cc2ccc(F)cc2)C/C=C\C[C@H]1CC(=O)N(CCO)Cc1ccccc1 | 1 | 6 | 19 | 51* | 32 | -1 | 20 | .
Cc1c(Cl)cccc1NC(=O)CSc1sc2c(O)cc(=O)[nH]c2c1C#N | -4 | 10 | -4 | 27 | -4 | -6 | . | .
O=c1cccc2c1c1cc[nH]c3ccc(=O)n2c31 | -5 | . | -1 | 73* | -11 | -27 | 68* | 53*
COc1ccccc1-c1cc(C(=O)N/N=C/c2cccs2)c2ccccc2n1 | 4 | 33 | 10 | 66* | 26 | 32 | 35 | .
O=C(NCC[C@@H]1CC[C@H](NS(=O)(=O)c2ccc(Cl)cc2)[C@H](CO)O1)Nc1ccc(F)cc1 | . | -37 | . | . | . | . | . | .
CO[C@H]1CN(C)C(=O)c2cc(NC(=O)c3ccccc3F)ccc2OC[C@@H](C)N(C(C)=O)C[C@H]1C | . | 6 | . | . | . | . | . | .
Cc1ccc(Nc2c(-c3ccccn3)nc3cccc(C)n23)cc1 | 117* | 53 | 27 | 87* | ? | 90* | 91* | 21
Cc1ccc(S(=O)(=O)CCc2nnc(NC(=O)c3cnccn3)s2)cc1 | -1 | . | -18 | 1 | 11 | 7 | . | .
C[C@@H](NC(=O)C[C@H]1CC[C@@H](NC(=O)Cc2ccccn2)[C@H](CO)O1)c1ccccc1 | . | 2 | . | . | . | . | . | .
CCN1C(=O)N[C@H]2C[C@H](C(=O)N3CCCC3)[C@H](C)[C@H](c3ccccc3)C[C@H]21 | . | -6 | . | . | . | . | . | .
CN(C)C/C=C/C(O)(c1ccccc1)c1ccccc1 | . | 1 | 2 | 16 | . | -2 | . | .
Cc1c(C)c2cccnc2c2ncccc12 | 100* | . | 92* | 85* | . | 83 | 87* | 17
COC(=O)c1[nH]c2c(c1C)C(=O)CC(c1cccs1)C2 (stereo unspecified) | 17 | . | 30 | 60* | 2 | 4 | 58* | 74*
Cc1noc(C)c1NC(=O)Nc1ccc2c(c1)C(=O)N([C@@H](C)CO)C[C@@H](C)[C@@H](CN(C)S(=O)(=O)c1ccc(F)cc1)OCCCC[C@H](C)O2 | . | 3 | . | . | . | . | . | .
COc1ccc(NC(C)C(=O)N/N=C/c2c(O)ccc3ccccc23)cc1 (stereo unspecified) | 64 | 29 | 14 | 65* | 7 | 48 | 56* | 39*
O=C(Nc1ccc(Cl)cc1)Nc1nnc(CSCc2ccccc2)s1 | 32 | . | 16 | 58* | 24 | 16 | 23 | .
Cc1nc2c(-c3ccc(F)cc3)cnn2c(N)c1-c1ccc(F)cc1 | 5 | -127 | 32 | 61* | 21 | -52 | 47* | 144*
O=[N+]([O-])c1ccc(Cl)cc1C=NNc1ccccn1 | . | 28 | 28 | . | . | -14 | . | .
CCOC(=O)c1ccc(NC(=O)Nc2cc(C)cc(C)n2)cc1 | 12 | 5 | . | 50* | 10 | . | 0 | .
COc1ccccc1NC(=O)c1c(Nc2ccccc2C)sc(C(=O)Nc2cccc(Cl)c2)c1N | . | 26 | 8 | 75* | 74 | 54 | 27 | .
CCN(CC)CCNC(=O)C1CCN(S(=O)(=O)c2c(C)noc2/C=C/c2ccccc2F)CC1 | 5 | 31 | 9 | 56* | -6 | -28 | 24 | .
